In the library only some 7.6% were active in any assay of this set; here they are far more common.
MCF10A rerep – inducers of DNA re-replication in MCF 10A breast cells; MCF 10A DNA re-replication, Hoechst nuclear intensity, 48 h; 350,000 compounds, 2.9% hits; Potency, µM (titrated, usually from 46.1 µM), without a hit: at the top dose activity, positive = re-replication, usual class: activators; also: potency is read from the fitted curve at half-maximal effect; % of control where 0% means no effect; nearly all actives have a fitted effect of over 50% in size
KCNH2 3.1 inh – blocks the human KCNH2 3.1 channel isoform. U2OS KCNH2 3.1, thallium flux FluxOr; active compounds read low. activity change, % (tested at about 1.8 µM). 340,000 compounds, 0.95% hits;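 active = maximum activity change below -70%; inconclusive = maximum activity change from -70% to -50%; inactive = maximum activity change above -50%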;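 also: thallium influx rate constant from kinetic fluorescence after stimulation buffer; % is scaled to controls: 0 for no effect and ±100 for the full control effect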
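U2OS cells transduced with KCNH2 3.1 mutant virus (1.77 x 10^8 /mL, 4 h), plated overnight at 37 C, loaded 45 min with FluxOr dye plus Red40 quencher. Thallium flux rate constant from kinetic reads after stimulation buffer, normalised to controls.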
hERG WT inh – blocks the wildtype human KCNH2 potassium channel; Q12809; activity change, % at 1.84 µM; AID 720551; 340,000 compounds, 0.37% hits; U2OS, BacMam KCNH2, thallium flux FluxOr; active compounds read low;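 active = maximum activity change below -70%; inconclusive = maximum activity change between -70% and -50%; inactive = maximum activity change above -50%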; also: % is scaled to controls: 0 for no effect and ±100 for the full control effect
Target sequence (Q12809 whole entry, looked up): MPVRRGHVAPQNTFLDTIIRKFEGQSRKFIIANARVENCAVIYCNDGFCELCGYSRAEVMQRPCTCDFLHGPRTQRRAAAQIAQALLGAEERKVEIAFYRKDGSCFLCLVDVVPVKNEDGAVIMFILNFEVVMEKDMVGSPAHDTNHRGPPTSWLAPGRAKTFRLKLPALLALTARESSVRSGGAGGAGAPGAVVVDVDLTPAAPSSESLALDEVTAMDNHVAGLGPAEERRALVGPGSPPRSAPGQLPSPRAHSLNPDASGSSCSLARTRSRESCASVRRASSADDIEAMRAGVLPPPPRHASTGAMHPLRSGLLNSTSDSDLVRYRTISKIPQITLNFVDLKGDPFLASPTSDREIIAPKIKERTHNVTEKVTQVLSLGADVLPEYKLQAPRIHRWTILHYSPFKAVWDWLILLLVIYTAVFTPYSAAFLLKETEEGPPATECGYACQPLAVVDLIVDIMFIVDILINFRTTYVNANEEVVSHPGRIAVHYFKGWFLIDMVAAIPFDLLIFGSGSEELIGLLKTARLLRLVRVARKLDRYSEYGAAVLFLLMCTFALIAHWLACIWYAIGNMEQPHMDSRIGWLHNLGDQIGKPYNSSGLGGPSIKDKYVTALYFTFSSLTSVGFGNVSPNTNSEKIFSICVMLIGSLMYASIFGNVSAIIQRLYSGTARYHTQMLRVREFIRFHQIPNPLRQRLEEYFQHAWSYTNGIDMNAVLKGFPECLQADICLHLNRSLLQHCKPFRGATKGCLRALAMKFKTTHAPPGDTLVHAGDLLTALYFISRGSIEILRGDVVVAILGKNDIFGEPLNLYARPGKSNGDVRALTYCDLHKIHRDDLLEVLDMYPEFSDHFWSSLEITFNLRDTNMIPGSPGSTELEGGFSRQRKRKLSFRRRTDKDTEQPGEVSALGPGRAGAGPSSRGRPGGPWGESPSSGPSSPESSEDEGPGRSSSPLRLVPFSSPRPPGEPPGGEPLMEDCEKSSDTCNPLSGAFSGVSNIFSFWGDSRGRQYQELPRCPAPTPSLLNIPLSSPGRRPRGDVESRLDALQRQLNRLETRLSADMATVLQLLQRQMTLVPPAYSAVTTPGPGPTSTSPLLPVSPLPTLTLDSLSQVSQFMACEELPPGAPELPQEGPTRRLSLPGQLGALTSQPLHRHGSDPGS
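U2OS cells transduced with wild-type KCNH2 virus are loaded with FluxOr dye for 45 min, and thallium flux is measured in kinetic reads before and after stimulation buffer. Rate constants are normalized to DMSO controls.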
KB-3-1 tox – KB-3-1 parental cell cytotoxicity; KB-3-1 viability, CellTiter-Glo ATP luminescence, 72 h; Potency, µM (top dose mostly 46.1 µM), most hits filed as cytotoxic; 400,000 compounds, 1.4% hits; also: potency is read from the fitted curve at half-maximal effect; % is scaled to controls: 0 for no effect and ±100 for the full control effect; nearly all actives have a fitted effect of over 60% in size
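Here the drug-naive KB-3-1 line serves as comparator for MDR sub-line selectivity; cells received compound titrations, 72 h at 37 °C, then CellTiter-Glo readout.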
KB-V1 MDR tox – kills drug-selected multidrug resistant KB-V1 cells; KB-V1 MDR cells viability, CellTiter-Glo, 72 h; Potency, µM (series often up to 46.1 µM), most hits filed as cytotoxic; 400,000 compounds, 3.4% hits; also: potency is read from the fitted curve at half-maximal effect; % is scaled to controls: 0 for no effect and ±100 for the full control effect; nearly all actives have a fitted effect of over 60% in size
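qHTS viability screen in drug-selected KB-V1 MDR cells: 72 h compound treatment at 37 degrees C, ATP luminescence end point.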
SW480 rereplic – DNA re-replication induction in SW480 cells | SW480 DNA re-replication, Hoechst DNA content imaging, 48 h | Potency, µM (titrated, usually from 46.1 µM), for inactives: top-dose re-replication activation, actives largely listed as activators | 340,000 compounds, 1.8% hits; also: potency is read from the fitted curve at half-maximal effect; % of control where 0% means no effect; nearly all actives have a fitted effect of over 55% in size
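Treated cells incubate 48 hr (37 C, 5% CO2), are stained 40 min with Hoechst, and nuclear fluorescence is enumerated; a rise in nuclei with high DNA signal marks re-replication.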
Active calls of the source: *; [ ] = another dose, or the depositor's remark. Unless noted, calls follow the shape of the dose curve; as a rule, active = well fitted curve in the direction sought with a large enough effect; inconclusive = small, poorly fitted or top-dose-only effect, or another doubt; inactive = no such curve, though single readings can be large; an effect the other way counts as inactive or inconclusive.

Results for Cc1ccc(CS(=O)(=O)c2ncc(Cl)c(C(=O)Nc3nnc(C(C)C)s3)n2)cc1 ?
MCF10A rerep: inconclusive; KCNH2 3.1 inh: 30; hERG WT inh: 0; KB-3-1 tox: inconclusive; KB-V1 MDR tox: inconclusive; SW480 rereplic: 6%

How did O=S(=O)(N/N=C/c1cn(Cc2ccccc2)c2ccccc12)c1ccccc1 do in these assays?
MCF10A rerep: inconclusive; KCNH2 3.1 inh: -3; hERG WT inh: -7; KB-3-1 tox: inconclusive; KB-V1 MDR tox: 21µM*; SW480 rereplic: 18%

What do the screens show for `CSc1nc(-c2cccs2)c(C#N)c(=O)[nH]1`?
MCF10A rerep: inconclusive; KCNH2 3.1 inh: -4; hERG WT inh: -133*; KB-3-1 tox: inactive; KB-V1 MDR tox: inconclusive; SW480 rereplic: 16%

What do the screens show for `CNc1cc(CS(=O)c2ccccc2)nc(-c2ccccc2)n1` (centres undefined)?
MCF10A rerep: 6%; KCNH2 3.1 inh: -17; hERG WT inh: -10; KB-3-1 tox: inactive; KB-V1 MDR tox: inactive; SW480 rereplic: -1%

What do the screens show for `O=P(NCc1ccccc1)(OCc1ccccc1)OCc1ccccc1`?
MCF10A rerep: 18%; hERG WT inh: -27; KB-3-1 tox: inactive; KB-V1 MDR tox: 9.2µM*; SW480 rereplic: -3%

Results for O=C(CSc1nc2c(c(=O)[nH]1)CN(Cc1ccc(F)cc1)CC2)Nc1cccc(C(F)(F)F)c1 ?
KB-3-1 tox: inactive; KB-V1 MDR tox: inactive

How did CN(C)CCCNC(=O)C(=O)Nc1ccc2c(c1)N(S(=O)(=O)c1cccs1)CCC2 do in these assays?
MCF10A rerep: inconclusive; KCNH2 3.1 inh: -4; hERG WT inh: 20; KB-3-1 tox: inconclusive; KB-V1 MDR tox: inactive; SW480 rereplic: 2%

What do the screens show for `COC(=O)C1=CN(Cc2ccc(C)cc2)C=C(C(=O)OC)C1c1ccc(F)c(F)c1`?
MCF10A rerep: 23µM*; KCNH2 3.1 inh: -15; hERG WT inh: -10; KB-3-1 tox: inactive; KB-V1 MDR tox: inconclusive; SW480 rereplic: 4.6µM*

What do the screens show for `CC1(c2nnc(-c3ccc(Cl)cc3)o2)CC(c2ccc(Cl)cc2)=NO1` (centres undefined)?
MCF10A rerep: inconclusive; KCNH2 3.1 inh: -162*; hERG WT inh: 3; KB-3-1 tox: inactive; KB-V1 MDR tox: inactive; SW480 rereplic: inconclusive

How did COc1ccc(NC(=O)CCN2CCN(S(=O)(=O)c3ccc(F)cc3)CC2)cc1 do in these assays?
MCF10A rerep: 2%; KCNH2 3.1 inh: -6; hERG WT inh: 4; KB-3-1 tox: inactive; KB-V1 MDR tox: inactive; SW480 rereplic: -10%

How did COc1ccc(C(=O)/C=C/Nc2ccccn2)c(OC)c1 do in these assays?
MCF10A rerep: 11%; KCNH2 3.1 inh: -7; hERG WT inh: 0; KB-3-1 tox: inactive; KB-V1 MDR tox: inconclusive; SW480 rereplic: -13%

Results for COc1ccccc1NCc1ccc([N+](=O)[O-])s1 ?
MCF10A rerep: 5%; KCNH2 3.1 inh: -5; hERG WT inh: 22; KB-3-1 tox: inactive; KB-V1 MDR tox: inactive; SW480 rereplic: 2%

What do the screens show for `COc1ccc(NC(=O)c2cc([N+](=O)[O-])ccc2O)cc1`?
MCF10A rerep: inconclusive; KCNH2 3.1 inh: 0; hERG WT inh: -1; KB-3-1 tox: 18µM*; KB-V1 MDR tox: inconclusive; SW480 rereplic: 18%

Results for Cc1cc(C)c(S(=O)(=O)Nc2cccc(S(=O)(=O)N3CCOCC3)c2)c(C)c1 ?
MCF10A rerep: -44%; KCNH2 3.1 inh: -6; hERG WT inh: 1; KB-3-1 tox: inactive; KB-V1 MDR tox: inactive; SW480 rereplic: -11%

What do the screens show for `O=C(NCc1ccccn1)C1CC(c2ccc(Cl)c(Cl)c2)=NO1` (centres undefined)?
MCF10A rerep: 11µM*; KCNH2 3.1 inh: -6; hERG WT inh: -18; KB-3-1 tox: inconclusive; KB-V1 MDR tox: inconclusive; SW480 rereplic: 16%

How did CCCn1c2ccccc2c2cnn(CC(=O)NCCc3ccc(C)cc3)c(=O)c21 do in these assays?
KB-3-1 tox: inactive; KB-V1 MDR tox: inactive

How did N#Cc1ccccc1Sc1ccccc1C(=O)Nc1ccc(Br)cc1 do in these assays?
MCF10A rerep: 9%; KCNH2 3.1 inh: -16; hERG WT inh: -3; KB-3-1 tox: inactive; KB-V1 MDR tox: 18µM*; SW480 rereplic: 7%

Results for CCOC(=O)C1=NOC2(C1)C(=O)Nc1c(Cl)cccc12 (centres undefined) ?
KB-3-1 tox: inactive; KB-V1 MDR tox: inactive

How did CCOc1ccccc1C(=O)NC1CCNCC1 do in these assays?
MCF10A rerep: 4%; KCNH2 3.1 inh: -3; hERG WT inh: 6; KB-3-1 tox: inactive; KB-V1 MDR tox: inconclusive; SW480 rereplic: -5%

What do the screens show for `CCCCNC(=O)c1[nH]c2ccccc2c1Sc1ccc(C)cc1`?
KB-3-1 tox: inactive; KB-V1 MDR tox: inactive

How did Oc1ccccc1C=Nc1cccc2ccccc12 do in these assays?
MCF10A rerep: -2%; KCNH2 3.1 inh: 2; hERG WT inh: -8; KB-3-1 tox: inactive; KB-V1 MDR tox: inactive; SW480 rereplic: -6%

How did CCOC(=O)c1c(C)[nH]c(C2=NNC(=Nc3cccc(Cl)c3)SC2)c1C do in these assays?
MCF10A rerep: 6.5µM*; SW480 rereplic: 21µM*

Results for C/C(=N\NC(=O)c1cccc(F)c1)c1ccc(Br)s1 ?
MCF10A rerep: inconclusive; KCNH2 3.1 inh: -7; hERG WT inh: -5; KB-3-1 tox: inactive; KB-V1 MDR tox: inconclusive; SW480 rereplic: 9.2µM*

Results for OC[C@H]1O[C@@H](n2cnc3c(NCc4ccco4)ncnc32)[C@H](O)[C@@H]1O ?
MCF10A rerep: inconclusive; KCNH2 3.1 inh: 14; hERG WT inh: 2; KB-3-1 tox: 16µM*; KB-V1 MDR tox: inactive; SW480 rereplic: inconclusive

What do the screens show for `N#Cc1ccc(CN2CCN(C(=O)C3CC(=O)N(c4ccc5c(c4)OCCO5)C3)CC2)cc1` (centres undefined)?
KCNH2 3.1 inh: -2; hERG WT inh: 2; KB-3-1 tox: inactive; KB-V1 MDR tox: inactive

What do the screens show for `O=C(O)c1ccc(Nc2nc(-c3cccnc3)cs2)cc1`?
MCF10A rerep: 0%; KCNH2 3.1 inh: 5; hERG WT inh: 24; KB-3-1 tox: inactive; KB-V1 MDR tox: inactive; SW480 rereplic: -3%

Screening data deposited in PubChem BioAssay by National Center for Advancing Translational Sciences (NCATS).
